Source: PubChem (National Center for Advancing Translational Sciences (NCATS))
Luc counter: Counterscreen for Luciferase (Kinase-Glo TM) Inhibition; Kinase-Glo luciferase, ATP luminescence, 8 min; Potency, µM (doses to about 38.3 µM), actives largely listed as inhibitors; actives 0.28% (n = 200,000); AID 1379, 2008; further: nearly all actives have a fitted effect of over 60% in size
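Inhibition of Kinase-Glo luciferase light generation was assessed at 10 uM ATP in pH 7.2 imidazole buffer, with luminescence measured after eight minutes at ambient temperature.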
Gal4-VP16 FLuc: VP16 counterscreen qHTS for inhibitors of ROR gamma transcriptional activity; Drosophila S2 Gal4-VP16 UAS-luciferase, luminescence, 20 h; Potency, µM (top dose mostly 53.6 µM), hits mostly inhibitors; actives 3.5% (n = 310,000); AID 2546, 2010;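 further: Gal4-VP16 expression switched on by copper sulfate through the metallothionein promoter; nearly all actives have a fitted effect of over 50% in size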
RORgamma inh: qHTS for inhibitors of ROR gamma transcriptional activity; Drosophila S2 Gal4-RORgamma UAS-luciferase reporter, 20 h; Potency, µM (highest dose often 53.6 µM), most hits filed as inhibitors; actives 5.4% (n = 310,000); AID 2551, 2010; Nuclear receptor ROR-gamma (Mus musculus), P51450; further: nearly all actives have a fitted effect of over 60% in size
Target sequence (P51450 whole entry, looked up, the tested form may be a part): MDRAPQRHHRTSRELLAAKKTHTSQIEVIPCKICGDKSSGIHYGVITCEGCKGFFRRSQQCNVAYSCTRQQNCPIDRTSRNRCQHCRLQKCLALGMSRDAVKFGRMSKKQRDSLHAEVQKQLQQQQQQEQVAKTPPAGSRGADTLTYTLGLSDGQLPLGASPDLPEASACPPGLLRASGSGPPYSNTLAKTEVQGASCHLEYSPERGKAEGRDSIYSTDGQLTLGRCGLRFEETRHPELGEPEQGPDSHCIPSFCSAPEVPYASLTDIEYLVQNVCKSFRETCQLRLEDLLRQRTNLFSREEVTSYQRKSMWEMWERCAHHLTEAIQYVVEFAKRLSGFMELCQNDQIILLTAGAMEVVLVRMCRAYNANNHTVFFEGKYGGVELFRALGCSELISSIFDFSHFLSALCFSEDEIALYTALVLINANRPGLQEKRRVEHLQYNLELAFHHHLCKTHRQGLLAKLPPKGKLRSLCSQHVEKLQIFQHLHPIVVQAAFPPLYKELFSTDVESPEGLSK
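Read-out: Photinus luciferase luminescence; inhibitors lower reporter signal. Insect Schneider cells with Gal4-ROR gamma fusion under metallothionein promoter, UAS reporter; 700 uM final copper sulfate induction, 20 hr, ambient temperature.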
Hits are given with their value; i = inactive; ? = inconclusive; nt = no result shown; [ ] = remark or other dose. Rows were chosen to be rich in hits. Some 6.4% of all compounds tested hit in one or more screens of this group. The call rests on the fitted dose curve; in most records, active means well fitted curve in the direction sought with a large enough effect; inconclusive means small, poorly fitted or top-dose-only effect, or another doubt; inactive means no such curve, though single readings can be large; an effect the other way counts as inactive or inconclusive.

SMILES	Luc counter	Gal4-VP16 FLuc	RORgamma inh
CCCCCC(C)NC(=O)CN1C(=O)NC(C)(c2ccc3ccccc3c2)C1=O (stereo not drawn)	nt	13µM	5µM
COc1ccc(/C=C/C(=O)Nc2ccccc2C(=O)O)cc1	i	10µM	7.9µM
C=CCn1c(SCC(=O)Nc2ccc(-c3nc4ccc(C)cc4s3)cc2)nnc1-c1ccccc1	i	13µM	14µM
COCCNC(=O)C(=O)NCC1OCCN1S(=O)(=O)c1ccc(F)cc1 (stereo not drawn)	nt	i	i
Cc1cc(C)n2nc(SCC(=O)c3ccccc3)nc2n1	i	i	i
Oc1oc(-c2ccccc2)nc1/C=N/c1nccs1	i	?	16µM
CCN1CCN(c2nc(Nc3ccc(NC(C)=O)cc3)nc(Nc3ccc(NC(C)=O)cc3)n2)CC1	nt	i	i
O=C(NC(=S)Nc1ccc(NC(=O)c2cccs2)cc1)c1cc2ccccc2o1	i	7.9µM	7.1µM
CC1Cc2cc(S(=O)(=O)N3CCCC(C(=O)N4CCCCC4)C3)ccc2N1C(=O)C1CC1 (stereo not drawn)	nt	i	i
Cc1ccc(C(C(=O)NCc2ccco2)N(C(=O)CNC(=O)c2cccs2)c2c(C)cccc2C)cc1 (stereo not drawn)	i	16µM	?
CC(=O)c1ccc(NC(=O)CSc2nnc(NC(=O)c3ccco3)s2)cc1	nt	i	i
CCOC(=O)c1n[nH]c2ccccc12	i	i	i
COc1cc(C(=O)NCc2nnc(SCC(=O)NCCc3ccccc3)o2)cc(OC)c1OC	nt	i	i
COc1ccccc1OCC(=O)N/N=C/c1c(O)ccc2ccccc12	nt	2.51µM	2.82µM
Nc1ccc(-c2nc3ccccc3[nH]2)cc1	?	i	i
CCOc1ccccc1NC(=O)CN1C(=O)C(=O)N(Cc2ccco2)C1=O	i	i	i
COc1ccc(C2CC23N=C(c2ccccc2)OC3=O)cc1 (stereo not drawn)	i	i	i
C/C=C(\C=C\[C@@H](C)C/C=C/CC/C=C/C=C\C[C@@H](OC)/C(C)=C\C=C(C)C)CC(=O)O	nt	i	i
CCCN(CCC)Cc1c(C(=O)N/N=C/c2ccco2)nnn1-c1nonc1N	nt	i	?
CSc1nc(C)cc(Oc2ccccc2)n1	i	i	i
O=C(CC1S/C(=N/N=C/c2ccco2)NC1=O)Nc1ccccc1 (stereo not drawn)	i	i[10 µM]	i
Cc1ccc(NCc2ccc(O)c3ncccc23)cc1C	i	?	i
O=C(CCCCCNc1nc(=S)[nH]c2ccccc12)NCc1ccccc1Cl	i	?	17.8µM
COc1ccc(/C=N/NC(=O)c2ccc(CSc3nc(C)cc(C)n3)cc2)cc1O	i	i	i
O=C(/C=C/c1ccco1)NC(=S)Nc1nc(-c2ccc3ccccc3c2)cs1	i	?	7.9µM
SMILES	Luc counter	Gal4-VP16 FLuc	RORgamma inh
Cn1c2ccccc2c(=O)c2c(=O)n(-c3ccccc3)c(-c3ccc(C(C)(C)C)cc3)nc21	nt	i	i
CC1=NN(C(N)=S)C(=O)C1N=Nc1ccccc1Cl (stereo not drawn)	nt	1µM	0.63µM
COc1ccccc1NC(=S)c1ccccc1	i	?	?
C[C@@](N)(Cc1ccc(O)c(O)c1)C(=O)O	i	i	i
COC(=O)c1c(NC(=O)Cc2cccs2)sc2c1CCC(C)C2 (stereo not drawn)	i	i	?
CC(C)(C)C1CCc2onc(C(=O)Nc3cnn(Cc4ccc(F)cc4)c3)c2C1 (stereo not drawn)	i	16µM	?
COc1ccc(C2=NN(C(=O)CCC(=O)O)C(c3ccc(Br)cc3)C2)cc1 (stereo not drawn)	nt	i	i
O=C(/C=C/c1ccccc1)CC(=O)c1ccccc1O	nt	11µM	?
Nc1c(-c2ccccc2)cnn1-c1ccc(C(=O)O)cc1	i	?	10µM
CC(C)(Oc1ccc(Cl)cc1)C(=O)N(Cc1ccccc1)c1ccccn1	i	i	i[10 µM]
COc1ccc(CCC(=O)N2CCCC(Nc3ccccc3)C2)cc1OC (stereo not drawn)	nt	i	i
C[N+]1(CC2COC(c3ccccc3)(C3CCCCC3)O2)CCCCC1 (stereo not drawn)	nt	i	i
COc1ccccc1CNc1nc(-c2ccc(N(C)C)cc2)nc2ccccc12	i	?	7.9µM
Cc1nc2c(-c3ccccc3)c[nH]n2c(=O)c1Cc1ccccc1	i	i	i
C/C(=N\NC(=S)Nc1ccc(C(C)C)cc1)c1ccc2c(c1)OCO2	i	?	6.31µM
Cc1nc(NC(=S)NC(=O)c2cncc(Br)c2)ccc1Br	i	i	i
CN(C)CCCN(C(=O)CCOc1ccccc1)c1nc2ccc(F)cc2s1	i	7.94µM	10µM
Fc1ccc(N2CCN(C3=Nc4cccc5cccc3c45)CC2)cc1	i	i	13µM
O=C(NNC(=O)c1ccccc1C(=O)O)c1ccc(S(=O)(=O)N2CCCCC2)cc1	nt	i	i
COc1ccc(-n2c(=O)c(CCc3ccccc3)nc3cnc(N(C)C)nc32)cc1	i	i	i
Cc1cc(C)nc(NS(=O)(=O)c2ccc(NC(=S)NC(=O)C3CCCC3)cc2)n1	i	i	i
S=C(NCc1ccccc1)N/N=C/c1cccs1	nt	0.79µM	0.4µM
Cc1cc(-n2c(C)cc(C(=O)CSc3ncnc4ccccc34)c2C)no1	i	5.01µM	?
COc1ccc(S(=O)(=O)c2ccc(OC)cc2)cc1	i	i	i
S=C(S)NCCCn1ccnc1	i[7.66 µM]	nt	nt
SMILES	Luc counter	Gal4-VP16 FLuc	RORgamma inh
O=C(OC(C(=O)NCc1ccc(F)cc1)c1ccccc1)c1ccco1 (stereo not drawn)	nt	i	i
COc1ccc(NC(=O)C(CC(=O)O)Cc2ccc(C)cc2)cc1 (stereo not drawn)	i	i	i
CC(=O)c1ccc(N2CCN(C(=O)C(=O)c3cn(CC(=O)N4CCCCCC4)c4ccccc34)CC2)cc1	nt	?	i
Cc1ccccc1NS(=O)(=O)c1cc2c3c(c1)C(C)C(=O)N3CCC2 (stereo not drawn)	nt	i	i
Cc1c(Cl)c(-c2n[nH]c(=S)n2-c2ccccc2)nn1C	i	?	i
CCCc1ccc(-c2cc(C(=O)N/N=C/c3ccc([N+](=O)[O-])o3)c3ccccc3n2)cc1	i	8.91µM	7.08µM
N=c1nc(N)nc(N)n1-c1ccc(S(N)(=O)=O)cc1	i[7.66 µM]	nt	nt
O[C@@H]1COC2[C@@H](O)CO[C@@H]21 (stereo partly drawn)	nt	i	i
NC(=O)c1ccc([N+](=O)[O-])cc1	nt	i	i
Cc1ccc(S(=O)(=O)NCC2CCCO2)cc1 (stereo not drawn)	nt	i	i
OC(CNCCc1ccc(Cl)cc1)COCc1ccco1 (stereo not drawn)	i	i	i
CCOC(=O)CC(NC(=O)CCc1c(C)nc2ncnn2c1C)c1ccc(C)cc1 (stereo not drawn)	i	i	i
Cc1ccc2nc(-c3ccc(NC(=O)COC(=O)c4ccc([N+](=O)[O-])o4)cc3)sc2c1	i	5µM	0.1µM
O=C(NCCc1ccc(Cl)cc1)c1ccc(=O)[nH]c1	nt	i	i
COc1ccc(CCNC(=O)c2ccc3c(c2)OCO3)cc1	nt	i	i
C=CCOC(=O)C1=C(C)NC(=S)NC1c1cccs1 (stereo not drawn)	i	i	i
O=c1c2ccccc2sn1-c1nccs1	i	?	8.9µM
CCC(=O)NC(c1ccc(OC)cc1)c1cc(Cl)c2cccnc2c1O (stereo not drawn)	i	i	i
C[N+](C)(C)CCN[N@@+]1(C)CCCc2ccccc21	i[7.66 µM]	nt	nt
Cc1cc(NC(=O)CSCc2nc(-c3cccc(F)c3)oc2C)no1	i	i	i
O=C(NN=C(Cc1ccccc1)Cc1ccccc1)c1ccccc1O	i	?	3.5µM
Cc1ccc(NC(=S)N2C3CCCC2CC(NC(=O)C2CC2)C3)cc1C (stereo not drawn)	nt	i	i
Cc1cccc(-c2ocnc2C(=O)Nc2ccccc2NC(=O)c2ccccn2)c1	nt	8.91µM	0.562µM
COCCn1c(=O)[nH]c2cc(C(=O)N3CCN(c4cccc(C)c4C)CC3)ccc2c1=O	nt	i	i
